The results in this text go back to PubChem BioAssay (Tox21).

A short description of test [1]: qHTS assay to identify small molecule antagonists of the constitutive androstane receptor (CAR) signaling pathway - cell viability counter screen (AID 1224837). Note: nearly all actives have a fitted effect of over 45% in size. The essentials: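 HepG2 cells stably expressing hCAR and a CYP2B6-2.2kb reporter were plated and pre-incubated 4 hr at 37 C/5% CO2, then given compounds at 15 concentrations plus 50 nM CITCO (final). After 23 hr, viability was read by CellTiter-Fluor fluorescence.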

Test [2] has as its target Nuclear receptor subfamily 1 group I member 3 (Homo sapiens) (UniProt Q14994). Kind of test: qHTS assay to identify small molecule antagonists of the constitutive androstane receptor (CAR) signaling pathway (AID 1224838). Note: nearly all actives have a fitted effect of over 40% in size. In short, it runs like this:
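HepG2 cells stably co-transfected with hCAR and a CYP2B6-2.2kb luciferase reporter were seeded 4 h before compound addition at 15 concentrations. Cells were stimulated with 50 nM CITCO (final) for 24 h at 37 C; luciferase luminescence was then read.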
Background: In qHTS, concentration-response curves come from the screen itself.

Test [3] shares this target. Kind of test: qHTS assay to identify small molecule agonists of the constitutive androstane receptor (CAR) signaling pathway (AID 1224839).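 Note: HepG2 cells stably carrying human CAR and a CYP2B6 luciferase reporter; nearly all actives have a fitted effect of over 15% in size.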 In short, it runs like this: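 Using human hepatoma HepG2 cells engineered with hCAR and a CYP2B6-2.2kb reporter, 15-concentration compound series were incubated 24 h alongside PK11195 at 0.75 uM final, with luminescence quantified afterwards.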

Test [4] in a line: qHTS assay to identify small molecule antagonists of the estrogen related receptor signaling pathway with the pleiotropic PPARgamma coactivator (PGC) from Tox21 10K library - cell viability counter screen (AID 1224840; active = well fitted cell-killing curve with a large enough effect in the repeat runs, not every such curve was filed as active; note: nearly all actives have a fitted effect of over 40% in size; note: potency is the fitted concentration of half-maximal effect). In short, it runs like this: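 PGC/ERR cells were seeded at 2,000 cells/well and left 6 hours at 37 C/5% CO2 before pin-tool addition of compounds in DMSO. After 17.5 hours at 37 C, CellTiter-Fluor was added and fluorescence read 30 minutes later.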

The target of test [5] is Thyrotropin receptor (Homo sapiens) (UniProt P16473). Kind of test: qHTS assay to identify small molecule agonists of the thyroid stimulating hormone receptor (TSHR) signaling pathway (AID 1224843; calls by dose curve; note: nearly all actives have a fitted effect of over 45% in size). In short, it runs like this:
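HEK293 cells stably bearing the thyrotropin receptor were plated at 800 cells/well and challenged with compound (30 min, RT). Accumulated cAMP was quantified via cAMP-d2 competing for cryptate-tagged antibody.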

Test [6] is described as follows: qHTS assay to identify small molecule agonists of the hypoxia (HIF-1) signaling pathway - cell viability counter screen (AID 1224844; calls by dose curve; note: nearly all actives have a fitted effect of over 50% in size). The essentials: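 HRE-bla ME-180 cells in medium with 0.5% dialyzed FBS were preincubated 5 hrs at 37C, exposed to compounds for 17 hrs, then viability was read as CellTiter-Glo luminescence after 30 min at room temperature, in the reporter wells.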

A short description of test [7]: qHTS assay to identify small molecule agonists of the hypoxia (HIF-1) signaling pathway (AID 1224846; active = well fitted activation curve with a large enough effect in the signal ratio in the repeat runs, not every such curve was filed as active; the % refers to the signal ratio). The essentials: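 HRE-bla ME-180 cells (beta-lactamase reporter under hypoxia response element) were plated at 2,000 cells/well in medium with 0.5% dialyzed FBS, rested 5 hrs, then given compounds in DMSO for 17 hrs at 37C, 5% CO2. Reporter induction was read with CCF4-AM FRET substrate.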

Test [8] in a line: qHTS assay to identify small molecule agonists of H2AX - cell viability counter screen (AID 1224847; calls by dose curve;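 note: wild-type CHO-K1 cells; top concentration of the series differs between compounds; nearly all actives have a fitted effect of over 30% in size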). The essentials: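 After overnight plating of 1000 CHO-K1 cells per well, a 15-concentration compound series was applied for 3 hr at 37C. Luminescence from CellTiter-Glo, read following 30 min at room temperature, reflected cell viability.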
Test [9] is described as follows: qHTS RealTime-Glo MT Cell Viability Assay in HepG2 cells - 24 hour (AID 1224867). Note: nearly all actives have a fitted effect of over 50% in size. The essentials:
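Viability was tracked continuously by NanoLuc luminescence from prosubstrate reduced by living HepG2 cells, at successive time points over 40 h of compound exposure. Cells with reagent were preincubated 5 h at 37 °C before compound addition.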

The nature of test [10]: qHTS RealTime-Glo MT Cell Viability Assay in HEK293 cells - 32 hour (AID 1224868). Note: nearly all actives have a fitted effect of over 50% in size. Note: potency is the fitted concentration of half-maximal effect. In short, it runs like this: (§1)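 Viability tracked continuously by luminescence as live cells reduce a prosubstrate for NanoLuc; HEK293 cells preincubated 5 h, compound-treated at 37 C, and read at 0, 8, 16, 24, 32 and 40 h.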
Test [11] in a line: A CellTox Green Cytotoxicity Assay to monitor cytotoxicity in HEK293 cells - 0 hour (AID 1224869). Note: nearly all actives have a fitted effect of over 50% in size. The essentials:
(§2)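 HEK293 cells premixed with CellTox Green dye were seeded at 600 cells/well and left 5 h at 37 C/5% CO2 before pin transfer of 23 nL compound in DMSO. Fluorescence from dye bound to dead-cell DNA was read during 40 h treatment.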

Test [12] is described as follows: qHTS RealTime-Glo MT Cell Viability Assay in HepG2 cells - 40 hour (AID 1224870). Note: nearly all actives have a fitted effect of over 50% in size. The essentials: (§3)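 Real-time viability: cells seeded at 600 per well together with NanoLuc and cell-permeant prosubstrate, compounds added after 5 h incubation. Luminescence tracked at 0, 8, 16, 24, 32 and 40 h of exposure.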
A short description of test [13]: A CellTox Green Cytotoxicity Assay to monitor cytotoxicity in HEK293 cells - 40 hour (AID 1224871). Note: nearly all actives have a fitted effect of over 45% in size. In short, it runs like this: as §2
Test [14] can be described thus: qHTS RealTime-Glo MT Cell Viability Assay in HEK293 cells - 16 hour (AID 1224872). In short, it runs like this: as §1
A short description of test [15]: qHTS RealTime-Glo MT Cell Viability Assay in HepG2 cells - 8 hour (AID 1224873). Note: nearly all actives have a fitted effect of over 55% in size. The essentials: as §3
Test [16] can be described thus: qHTS assay to identify small molecule antagonists of the estrogen related receptor signaling pathway with the pleiotropic PPARgamma coactivator (PGC) from Tox21 10K library (AID 1224841; call rule not given here; note: potency is the fitted concentration of half-maximal effect). The essentials: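 PGC/ERR reporter cells were seeded at 2,000 cells/well and held 6 hours at 37 C/5% CO2 before pin-tool addition of compounds in DMSO. After 18 hours at 37 C, One-Glo was added and luminescence read after 30 minutes at room temperature.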

Test [17] can be described thus: qHTS assay to identify small molecule agonists of the estrogen related receptor signaling pathway with the pleiotropic PPARgamma coactivator (PGC) from Tox21 10K library (AID 1224842). Note: nearly all actives have a fitted effect of over 15% in size. The essentials: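 Luminescence from One-Glo (30 min, room temperature) measured after PGC/ERR cells had 18 h at 37 C with pinned compound (23 nL in DMSO). Cells had been seeded at 2,000 per well and pre-incubated 6 h.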

Test [18] can be described thus: qHTS assay to identify small molecule agonists of H2AX (AID 1224845; active = well fitted activation curve with a large enough effect in the signal ratio in the repeat runs, not every such curve was filed as active; the % refers to the signal ratio; note: potency is the fitted concentration of half-maximal effect). The essentials:
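Phospho-H2AX Ser139 measured by HTRF (ex 320 nm; em 665 and 620 nm) after 24 hr antibody incubation. Compounds, 15 concentrations, 0.76% DMSO, were applied to CHO-K1 cells for 3hr at 37C before lysis.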

The nature of test [19]: qHTS assay to identify small molecule antagonists of the estrogen related receptor (ERR) signaling pathway from Tox21 library (AID 1224848). Note: nearly all actives have a fitted effect of over 50% in size. Note: potency is the fitted concentration of half-maximal effect. In short, it runs like this:
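Reading was by luminescence 30 min after ONE-Glo addition. Before that, ERR cells at 2,000 per well had rested 6 h at 37 C/5% CO2 and then received pin-tooled compounds in DMSO for 18 h at 37 C.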

The nature of test [20]: qHTS assay to identify small molecule agonists of the estrogen related receptor (ERR) signaling pathway from Tox21 library (AID 1224849; calls by dose curve; note: nearly all actives have a fitted effect of over 15% in size). The following applies: ERR reporter cell line, ONE-Glo luciferase, 18 h; at 92.4 µM (top of the series). In short, it runs like this: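 ERR reporter cell line (NTP) seeded, rested 6 h at 37 C/5% CO2, then pinned with Tox21 compounds in DMSO. After 18 h at 37 C, ONE-Glo luciferase luminescence was read following 30 min at room temperature.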

Several values for one entry are separate records, joined by “and”; a condition that tells them apart may be missing. Equal entries are not always repeated. Records with an inconclusive call do not appear. Some structures have more than one record in an assay (separate samples or runs), and their calls can disagree. Activity calls are given as the source filed them. Unless noted, calls come from the whole dose curve; as a rule, active = well fitted curve in the direction sought with a large enough effect in the repeat runs; inconclusive = weak or mixed curves; inactive = no such curve, though single readings can be large; an effect the other way counts as inactive or inconclusive.
% is set by controls: 0 for no effect and ±100 for the full control effect.

Sequence of Thyrotropin receptor (Homo sapiens) (P16473 whole entry, looked up): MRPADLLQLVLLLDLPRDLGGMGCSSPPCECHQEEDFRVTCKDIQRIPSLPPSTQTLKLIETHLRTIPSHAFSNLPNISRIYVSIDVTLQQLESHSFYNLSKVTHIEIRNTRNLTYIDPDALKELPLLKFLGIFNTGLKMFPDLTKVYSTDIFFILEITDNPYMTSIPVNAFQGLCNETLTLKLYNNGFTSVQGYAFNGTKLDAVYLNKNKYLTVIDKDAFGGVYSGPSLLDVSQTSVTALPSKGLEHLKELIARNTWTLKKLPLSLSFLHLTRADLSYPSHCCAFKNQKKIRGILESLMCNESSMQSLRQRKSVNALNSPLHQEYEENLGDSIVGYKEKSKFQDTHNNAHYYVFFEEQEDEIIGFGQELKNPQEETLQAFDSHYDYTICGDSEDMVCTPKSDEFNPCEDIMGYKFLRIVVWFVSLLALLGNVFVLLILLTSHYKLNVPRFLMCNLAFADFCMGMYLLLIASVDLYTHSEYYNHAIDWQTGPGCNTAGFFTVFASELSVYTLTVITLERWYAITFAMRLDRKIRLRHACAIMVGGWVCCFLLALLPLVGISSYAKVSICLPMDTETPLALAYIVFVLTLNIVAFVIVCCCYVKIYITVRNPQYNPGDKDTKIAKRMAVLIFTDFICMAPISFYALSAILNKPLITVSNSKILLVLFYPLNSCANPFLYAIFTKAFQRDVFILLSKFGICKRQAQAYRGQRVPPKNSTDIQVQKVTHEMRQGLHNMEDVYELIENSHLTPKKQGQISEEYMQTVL
Sequence of Nuclear receptor subfamily 1 group I member 3 (Homo sapiens) (Q14994 whole entry, looked up): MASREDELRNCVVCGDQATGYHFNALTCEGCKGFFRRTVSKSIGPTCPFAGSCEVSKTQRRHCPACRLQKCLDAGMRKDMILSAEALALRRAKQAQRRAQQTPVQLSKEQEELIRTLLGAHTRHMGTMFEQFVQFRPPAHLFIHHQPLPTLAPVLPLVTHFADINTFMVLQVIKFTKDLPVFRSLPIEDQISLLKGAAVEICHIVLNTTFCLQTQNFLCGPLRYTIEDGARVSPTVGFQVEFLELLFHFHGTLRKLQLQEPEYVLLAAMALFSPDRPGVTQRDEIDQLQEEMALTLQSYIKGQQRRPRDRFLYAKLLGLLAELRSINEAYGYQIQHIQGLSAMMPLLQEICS

`C[C@]12CC[C@H]3[C@@H](CC[C@@]45O[C@@H]4C(O)=C(C#N)C[C@]35C)[C@@H]1CC[C@@H]2O`: the Potency entry in test [1], in test [2], in test [3], in [4], in [5] and in test [6] was “inactive” throughout. Moreover, the Potency result in test [8], in test [10], in [11] and in test [13] was “inactive” in each case. For the same molecule, the outcome in test [7], in test [9], in [12] and in test [14] was inactive.
Regarding `C#CC(C)(C)NC(=O)c1cc(Cl)cc(Cl)c1`, the Potency entry in [1], in test [2], in test [3], in test [4], in test [5] and in test [6] was “inactive” throughout. The Potency entry in test [8], in test [10], in [11] and in test [13] was “inactive” throughout. Also, the result in test [7], in test [9], in test [14] and in test [15] was inactive.
For `O=c1[nH]c2ccccc2c(=O)o1`, the Potency entry in [1], in [2], in [3], in [4], in test [5] and in test [6] was “inactive” in each case. Further, the Potency entry in [10], in test [11] and in test [13] was “inactive” throughout. Further, the result in [7], in [9], in [14] and in [15] was inactive.
For `CC(C)C#N`, the Potency result in test [1], in [2], in test [3], in test [4], in test [5] and in [6] was “inactive” each time. Besides, the Potency entry in [10], in [11] and in [13] was “inactive” throughout. The result in test [7], in [9], in [12], in test [14] and in test [15] was inactive.
In the case of `COc1ccc2c3c1O[C@H]1[C@@H](O)C=C[C@H]4[C@@H](C2)N(C)CC[C@@]341`, the Potency entry in test [1], in [5], in test [6], in test [8], in [11] and in test [13] was “inactive” throughout. Further, the Potency in test [4] is 42.6 µM (active) and inactive; in test [16] it was 23.9 µM (active) and inactive; in test [18], 99.2 µM (active) and inactive; in test [19], 26.9 µM (active) and inactive; in test [10] it was 43 µM (active) and inactive. Besides, the outcome in test [17], in [7], in test [9], in test [12] and in test [14] was inactive. Besides, the activity change, positive = activation in test [20] is -50.6% (inactive) and -3.7% (inactive).
